# Laboratory results from PubChem BioAssay (NCI).
# The panel holds about 79,000 compounds, 15% with a hit somewhere; the sample as a whole holds those more often. A number with no mark means an inactive call. Calls of active or inactive are those of the source. Cut-off read from the data, not from the text of the source: active = growth inhibition above about 70%; inactive = the rest.
# Assays:
# [1] = NCI Yeast Anticancer Drug Screen. Data for the rad50 strain (AID 155);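 note: 0% = growth of vehicle-only cultures of the same strain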; conditions: S. cerevisiae rad50 strain growth inhibition, active compounds read high
# Outline: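 Relative growth inhibition (compound vs vehicle) was measured in yeast with a defined repair-gene alteration.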
# [2] = NCI Yeast Anticancer Drug Screen. Data for the mec2-1 strain (AID 157); conditions: S. cerevisiae mec2-1 strain, active compounds read high
# Outline: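 Mutant yeast (mec2-1) grown with compound; growth inhibition relative to vehicle control reported.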
# [3] = NCI Yeast Anticancer Drug Screen. Data for the sgs1 mgt1 strain (AID 161);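 note: 0% = growth of cultures given vehicle only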; conditions: S. cerevisiae sgs1 mgt1 strain, active compounds read high
# Outline: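 Growth of a repair-deficient yeast mutant was monitored after compound treatment and expressed as inhibition relative to vehicle-treated cultures.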
# [4] = NCI Yeast Anticancer Drug Screen. Data for the cln2 rad14 strain (AID 165);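 note: 0% = growth equal to vehicle treated cultures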; conditions: S. cerevisiae cln2 rad14 strain, active compounds read high
# Outline: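 Readout is yeast growth inhibition versus vehicle-treated controls, using a strain with cln2 and rad14 alterations exposed to compound.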
# [5] = NCI Yeast Anticancer Drug Screen. Data for the bub3 strain (AID 167); conditions: S. cerevisiae bub3 mutant strain, active compounds read high
# Outline: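 Screening used yeast with an engineered genetic alteration affecting cell cycle control. Compound-exposed cultures were compared with vehicle cultures, and reduced growth was taken as inhibition.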
# [6] = NCI Yeast Anticancer Drug Screen. Data for the mlh1 rad18 strain (AID 175); conditions: S. cerevisiae mlh1 rad18 strain growth inhibition, active compounds read high
# Outline: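 Genetically defined yeast (DNA repair-deficient) exposed to compounds; growth inhibition determined relative to vehicle.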
# [7] = at 5.0 µM (retest, dose inferred, filed as 0.5)
# [8] = at 50.0 µM (retest, dose inferred, filed as 5.0)
SMILES,"growth inhibition [1, 7]","growth inhibition [1, 8]",growth inhibition ([1]; at 50.0 µM),"growth inhibition [2, 7]","growth inhibition [2, 8]",growth inhibition ([2]; at 50.0 µM),"growth inhibition [3, 7]","growth inhibition [3, 8]",growth inhibition ([3]; at 50.0 µM),"growth inhibition [4, 7]","growth inhibition [4, 8]",growth inhibition ([4]; at 50.0 µM),"growth inhibition [5, 7]","growth inhibition [5, 8]",growth inhibition ([5]; at 50.0 µM),"growth inhibition [6, 7]","growth inhibition [6, 8]",growth inhibition ([6]; at 50.0 µM)
CC(=O)OC1=CC2(OC(C)=O)CC(C)(C)C1C1C(=O)C=CC(=O)C12 (stereo not given),8%,14%,53.1%,-8%,10%,65.3%,0%,13%,68.2%,3%,-10%,33.9%,4%,14%,73.8% (active),5%,21%,17.1%
CN(C)CCOC(=O)c1ccccc1,3%,88% (active),49.4%,-6%,42%,22.4%,-2%,60%,24%,0%,81% (active),27.1%,-7%,71% (active),37.2%,2%,78% (active),42.2%
CNCC(O)c1cccc(O)c1 (stereo not given),7%,11%,74.9% (active),2%,-9%,14.8%,2%,-7%,45%,8%,-12%,19%,0%,-18%,21.2%,1%,-5%,31%
Cc1ccc(S(=O)(=O)NCCCSCCO)cc1,6%,45%,80.2% (active),-45%,91% (active),84.4% (active),-12%,25%,70.4% (active),9%,57%,74% (active),-11%,63%,74.2% (active),-1%,90% (active),54.6%
O=C(O)c1cc2c3ccccc3sc2c2ccccc12,-2%,4%,55.4%,-3%,-4%,5.3%,-1%,3%,15.1%,-3%,-3%,2.45%,-3%,-2%,19.7%,-3%,-2%,28%
CN(C)c1ccc(/C=C/c2ccnc3ccccc23)c(O)c1,0%,-6%,57%,-4%,-4%,28.6%,0%,-6%,58.9%,3%,-3%,34%,-4%,-6%,40.9%,-8%,-2%,68.8%
CCOC(=O)N/N=C/c1ccc([N+](=O)[O-])o1,11%,61%,89.9% (active),2%,35%,81.8% (active),3%,62%,92.2% (active),1%,19%,52%,17%,77% (active),82.1% (active),17%,78% (active),94% (active)
O=C1c2ccccc2S(=O)(=O)CC1Br (stereo not given),-7%,96% (active),99.2% (active),-21%,85% (active),99.7% (active),13%,98% (active),99.3% (active),6%,58%,99.3% (active),-4%,89% (active),99.4% (active),30%,98% (active),99.2% (active)
C/C(=N\O)c1ccc2cc(Br)c3ccccc3c2c1,12%,98% (active),96.2% (active),1%,98% (active),97.4% (active),-1%,98% (active),98% (active),-20%,96% (active),96% (active),8%,98% (active),95.5% (active),3%,98% (active),96.7% (active)
O=C(CCc1ccccc1)OCC1OC(OC(=O)CCc2ccccc2)C(OC(=O)CCc2ccccc2)C(OC(=O)CCc2ccccc2)C1OC(=O)CCc1ccccc1 (stereo not given),1%,4%,25.6%,0%,-2%,21.4%,-3%,-22%,19.7%,0%,-1%,-0.4%,2%,1%,-6.35%,-3%,3%,45.4%
CCOC(=O)c1csc(=S)[nH]1,2%,83% (active),76.8% (active),2%,32%,80.2% (active),-16%,95% (active),74.5% (active),5%,46%,-12.1%,-6%,86% (active),47%,15%,96% (active),35.9%
N=C(N)c1ccc(SCCCCCSc2ccc(C(=N)N)cc2)cc1,21%,56%,57.2%,17%,61%,74% (active),24%,86% (active),76% (active),22%,57%,44.6%,23%,83% (active),63.4%,25%,87% (active),72.3% (active)
COc1ccc(/C=C/c2ccnc3ccccc23)cc1OC,17%,96% (active),86.4% (active),2%,97% (active),90.9% (active),9%,98% (active),87.9% (active),6%,89% (active),83.7% (active),-8%,98% (active),82.5% (active),11%,96% (active),84.9% (active)
O=C(CN1CCOCC1)Nc1nc(-c2ccc(Cl)cc2)cs1,66%,94% (active),79.6% (active),49%,97% (active),53.8%,60%,99% (active),86.4% (active),46%,90% (active),62%,65%,67%,77.6% (active),76% (active),99% (active),85% (active)
O=C(Nc1nc2c(ncn2C2CC(OC(=O)c3ccccc3)C(COC(=O)c3ccccc3)O2)c(=O)[nH]1)c1ccccc1 (stereo not given),3%,5%,55.5%,8%,12%,38.5%,-16%,33%,69.6%,6%,18%,66.4%,7%,10%,57.6%,9%,12%,60%
Cc1nc2[nH]cc(C)c2c(=O)[nH]1,6%,-11%,-24.8%,-4%,-14%,-2.25%,-1%,-7%,4.1%,-11%,-4%,35.1%,2%,-15%,4.6%,-10%,-14%,-8.2%
COc1ccccc1Nc1nc(SC)ncc1SC,-4%,91% (active),95.1% (active),-12%,75% (active),96.4% (active),-5%,69%,94% (active),-8%,30%,41.9%,1%,93% (active),98% (active),-6%,82% (active),92.2% (active)
[N-]=[N+]=CC(=O)CCC(NC(=O)OCc1ccccc1)C(=O)OCc1ccccc1 (stereo not given),96% (active),99% (active),91.2% (active),97% (active),100% (active),93.1% (active),96% (active),99% (active),90.5% (active),96% (active),99% (active),90.9% (active),97% (active),100% (active),89% (active),97% (active),98% (active),90.8% (active)
S=C(NCCc1ccccc1)N/N=C/c1ccc(Cl)cc1,52%,57%,85.7% (active),36%,54%,74.3% (active),54%,61%,83.5% (active),34%,45%,83% (active),52%,65%,85.6% (active),61%,67%,80.9% (active)
CCOC(=O)CN1CCC(C(=O)CC2(O)C3(Cl)C4(Cl)C5(Cl)C(Cl)(Cl)C6(Cl)C4(Cl)C2(Cl)C6(Cl)C53Cl)CC1 (stereo not given),30%,98% (active),98.8% (active),2%,99% (active),99.2% (active),51%,99% (active),50.5%,58%,98% (active),98.5% (active),20%,98% (active),99.1% (active),62%,99% (active),98.8% (active)
